The values below come from PubChem BioAssay (Tox21).

For assay [1], the target named is Estrogen receptor beta (Homo sapiens) (UniProt Q92731). Description: qHTS assay to identify small molecule agonists of the estrogen receptor beta (ER-beta) signaling pathway (AID 1259377; active = well fitted activation curve with a large enough effect in the signal ratio in the repeat runs, not every such curve was filed as active; the % refers to the signal ratio). Summed up:
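HEK293T ER-beta-UAS-bla; 2% charcoal-stripped FBS; cells pre-incubated 6 hr, compound 16 hr, 37C/5% CO2; LiveBLAzer B/G FRET substrate 2 h RT; fluorescence intensity read.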
(qHTS replaces the single test concentration by a dilution series.)

Assay [2] can be described thus: qHTS assay to identify small molecule agonists of the androgen receptor (AR) signaling pathway in the presence of an antagonist - cell viability counter screen (AID 1259379). Also: series mostly up to about 92 µM; nearly all actives have a fitted effect of over 25% in size. Summed up:
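MDA-kb2 human breast carcinoma cells (stable MMTV-luciferase, AR/GR responsive) were seeded 3,000 cells/well, pre-incubated 5 hr at 37C without CO2, then given 3.0uM nilutamide and compounds at 15 concentrations for 16 hr. Viability was read by CellTiter-Fluor fluorescence.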

Assay [3] in a line: qHTS assay to identify small molecule antagonists of the estrogen receptor beta (ER-beta) signaling pathway - cell viability counter screen (AID 1259382).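 Also: HEK293T cells carrying ER-beta-UAS-bla reporter stimulated with estradiol; series mostly up to about 92 µM; nearly all actives have a fitted effect of over 55% in size.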 The method in brief:
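ER-beta-UAS-bla HEK293T cells (2,000/well, 2% charcoal-stripped FBS) were pre-incubated 6 hr at 37C, then given compound plus 1nM final 17-beta-estradiol for 16 hr. Viability was read in the same wells by CellTiter-Glo luminescence after 30 min at room temperature.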

In assay [4] the target is Estrogen receptor (Homo sapiens) (UniProt P03372). Description: qHTS assay to identify small molecule agonists of the estrogen receptor alpha (ER-alpha) signaling pathway in the presence of an antagonist (AID 1259383; calls by dose curve; also: nearly all actives have a fitted effect of over 15% in size; also: potency is read from the fitted curve at half-maximal effect; as to activation: top concentration of the series differs between compounds). Summed up: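 VM7Luc4E2 cells (endogenous full-length ER-alpha, 4×ERE-luciferase) were precultured 5 days in phenol red-free medium with 10% charcoal-stripped FBS, given 10.0nM ICI-182,780 (final), then treated with compounds at 15 concentrations for 22hr at 37C; luminescence read with ONE-Glo.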
Chain of Estrogen receptor (Homo sapiens) (P03372 whole entry, looked up): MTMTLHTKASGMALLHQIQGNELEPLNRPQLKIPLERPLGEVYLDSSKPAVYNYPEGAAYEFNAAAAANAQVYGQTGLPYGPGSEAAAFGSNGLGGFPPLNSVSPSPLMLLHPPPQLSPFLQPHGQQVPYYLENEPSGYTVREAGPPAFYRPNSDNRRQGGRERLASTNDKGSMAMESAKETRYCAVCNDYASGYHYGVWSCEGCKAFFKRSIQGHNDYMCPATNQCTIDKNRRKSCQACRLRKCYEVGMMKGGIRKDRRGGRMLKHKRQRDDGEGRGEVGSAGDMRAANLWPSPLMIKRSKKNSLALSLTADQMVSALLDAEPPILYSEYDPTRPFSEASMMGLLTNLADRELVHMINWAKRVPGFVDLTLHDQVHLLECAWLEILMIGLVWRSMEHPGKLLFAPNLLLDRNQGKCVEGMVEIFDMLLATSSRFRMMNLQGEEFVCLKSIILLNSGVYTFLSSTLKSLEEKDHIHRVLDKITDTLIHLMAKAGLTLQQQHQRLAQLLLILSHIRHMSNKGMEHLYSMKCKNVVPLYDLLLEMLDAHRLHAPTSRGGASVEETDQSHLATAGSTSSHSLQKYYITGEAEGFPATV

Assay [5] in a line: qHTS assay to identify small molecule agonists or antagonists of the thyroid stimulating hormone receptor (TSHR) signaling pathway - wild type cell line counter screen (AID 1259384; calls by dose curve). Summed up: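 Counter screen in untransfected Hek293: compounds (15-point titration, triplicate) plus phosphodiesterase inhibitor Ro20-1724 added after 18 h plating; 30 min RT. Intracellular cAMP via competitive d2/cryptate immunoassay, 1 h incubation.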

Assay [6] has as its target Thyrotropin receptor (Homo sapiens) (UniProt P16473). As to the kind of experiment: qHTS assay to identify small molecule antagonists of the thyroid stimulating hormone receptor (TSHR) signaling pathway (AID 1259385; calls by dose curve; also: nearly all actives have a fitted effect of over 20% in size). The method in brief: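 Antagonist mode: compound-treated TSHR-expressing HEK293 cells were stimulated with 1.5 ng/mL TSH (final) in presence of Ro20-1724 for 30 min at RT. HTRF cAMP detection after 1 h; each compound tested at 15 concentrations, triplicate.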

A short description of assay [7]: qHTS assay to identify small molecule agonists of the estrogen receptor alpha (ER-alpha) signaling pathway in the presence of an antagonist - cell viability counter screen (AID 1259386).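 Also: series mostly up to about 92 µM; cells exposed to compounds for 22 h at 37 °C before the viability read; nearly all actives have a fitted effect of over 30% in size.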 The method in brief:
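VM7Luc4E2 cells (endogenous full-length ER-alpha, 4×ERE-luciferase) were held 5 days in phenol red-free medium with 10% charcoal-stripped FBS, plated, then given 10.0nM ICI-182,780 and compounds at 15 concentrations for 22hr at 37C; viability read by CellTiter-Fluor fluorescence.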

The target of assay [8] is Progesterone receptor (Homo sapiens) (UniProt P06401). Description: qHTS assay to identify small molecule antagonists of the progesterone receptor (PR) signaling pathway (AID 1346795; active = well fitted inhibition curve with a large enough effect in the signal ratio in the repeat runs, not every such curve was filed as active; the % refers to the signal ratio; also: potency is read from the fitted curve at half-maximal effect). Summed up:
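Read-out is fluorescence from the LiveBLAzer B/G FRET substrate, cleaved by a UAS-controlled beta-lactamase in PR-UAS-bla HEK293T cells after 16 hr exposure to compound plus 1 nM promegestone (final), followed by 2 hr at room temperature.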

Assay [9] in a line: qHTS assay to identify small molecule antagonists of the TGF-beta/Smad signaling pathway - cell viability counter screen (AID 1346824). Also: nearly all actives have a fitted effect of over 50% in size. Summed up:
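Cytotoxicity counter-screen run in the same wells as the beta-lactamase Smad reporter read: CellTiter-Glo luminescence after 30 min at room temperature. HEK 293T SBE-bla cells had 5 hr compound exposure at 37 C with TGF-beta1 (0.25 ng/mL stock).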

Assay [10] is described as follows: qHTS assay to identify small molecule agonists of the TGF-beta/Smad signaling pathway - cell viability counter screen (AID 1346829). Also: top concentration of the series differs between compounds; nearly all actives have a fitted effect of over 45% in size. Summed up: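 Luminescence from CellTiter-Glo, read after a 30 min room-temperature incubation, gives cell viability of SBE-bla HEK 293T cells treated 5 hr with compounds at 37 C.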
A short description of assay [11]: qHTS assay to identify small molecule agonists of the TGF-beta/Smad signaling pathway (AID 1346859; active = well fitted activation curve with a large enough effect in the signal ratio in the repeat runs, not every such curve was filed as active; the % refers to the signal ratio; also: series mostly up to about 77 µM). The method in brief:
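SBE-bla HEK 293T, 4,000 cells/well, plated o/n; cpd in DMSO, 5 hr, 37 C/5% CO2; B/G FRET substrate 2 hr RT; ex 405, em 460/530 nm.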

Assay [12] can be described thus: Human pregnane X receptor (PXR) small molecule agonists, qHTS cell viability counter screen (AID 1346977). Also: nearly all actives have a fitted effect of over 50% in size. Also: potency is read from the fitted curve at half-maximal effect. Summed up:
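PXR-Luc HepG2, 2,000 cells/well, 5% charcoal-stripped FBS; 5hr settle; cpd 24hr, 37C/5% CO2; CellTiter-Fluor at 23hr, read 1hr later (fluorescence).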

Assay [13] addresses Estrogen receptor beta (Homo sapiens) (UniProt Q92731). Description: qHTS assay to identify small molecule antagonists of the estrogen receptor beta (ER-beta) signaling pathway (AID 1259378; active = well fitted inhibition curve with a large enough effect in the signal ratio in the repeat runs, not every such curve was filed as active; the % refers to the signal ratio; also: potency is read from the fitted curve at half-maximal effect). The method in brief:
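Antagonist mode: compounds added to beta-lactamase reporter HEK293T ER-beta-UAS cells stimulated with E2 (1nM final), 16 hr at 37C. LiveBLAzer B/G FRET substrate, 2 hours room temperature, fluorescence read-out.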

The target of assay [14] is Androgen receptor (Homo sapiens) (UniProt P10275). Description: qHTS assay to identify small molecule agonists of the androgen receptor (AR) signaling pathway in the presence of an antagonist (AID 1259381; calls by dose curve; also: nearly all actives have a fitted effect of over 15% in size). The method in brief: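 MDA-kb2 human breast carcinoma cells carrying an MMTV-luciferase reporter (AR- and GR-responsive) were treated with compounds at 15 concentrations plus 3.0uM final nilutamide for 16hr at 37C without CO2; luminescence was read after ONE-Glo addition.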
Chain of Androgen receptor (Homo sapiens) (P10275 whole entry, looked up): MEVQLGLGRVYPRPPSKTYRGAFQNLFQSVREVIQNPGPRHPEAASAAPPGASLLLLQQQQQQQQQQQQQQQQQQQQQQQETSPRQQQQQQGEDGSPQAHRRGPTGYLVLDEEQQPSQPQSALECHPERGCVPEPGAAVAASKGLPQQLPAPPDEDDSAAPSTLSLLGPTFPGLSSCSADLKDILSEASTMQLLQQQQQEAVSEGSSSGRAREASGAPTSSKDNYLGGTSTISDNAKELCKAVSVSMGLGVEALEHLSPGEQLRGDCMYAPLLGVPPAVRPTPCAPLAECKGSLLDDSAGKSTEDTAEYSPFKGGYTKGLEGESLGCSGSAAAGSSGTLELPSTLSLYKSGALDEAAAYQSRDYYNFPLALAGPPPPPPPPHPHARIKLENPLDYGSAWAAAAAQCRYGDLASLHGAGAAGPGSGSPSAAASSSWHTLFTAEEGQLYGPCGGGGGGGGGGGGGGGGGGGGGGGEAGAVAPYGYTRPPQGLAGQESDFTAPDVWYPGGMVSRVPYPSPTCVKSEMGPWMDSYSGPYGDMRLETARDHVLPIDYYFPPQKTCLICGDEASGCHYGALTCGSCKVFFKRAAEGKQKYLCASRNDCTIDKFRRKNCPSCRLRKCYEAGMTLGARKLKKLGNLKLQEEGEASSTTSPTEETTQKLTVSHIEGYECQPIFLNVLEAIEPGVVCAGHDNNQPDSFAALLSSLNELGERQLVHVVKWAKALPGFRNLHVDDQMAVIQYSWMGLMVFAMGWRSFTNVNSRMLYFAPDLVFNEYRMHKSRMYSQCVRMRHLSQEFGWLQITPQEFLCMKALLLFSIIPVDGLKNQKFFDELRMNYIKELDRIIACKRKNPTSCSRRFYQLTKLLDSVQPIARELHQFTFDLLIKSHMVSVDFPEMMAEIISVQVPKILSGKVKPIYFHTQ

For assay [15], the target named is Progesterone receptor (Homo sapiens) (UniProt P06401). Description: qHTS assay to identify small molecule agonists of the progesterone receptor (PR) signaling pathway (AID 1346784; calls by dose curve; also: nearly all actives have a fitted effect of over 30% in size). The method in brief: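 Beta-lactamase reporter read-out: after 16 hr compound treatment at 37C and a further 2 hr at room temperature with LiveBLAzer B/G FRET substrate, fluorescence was measured in PR-UAS-bla HEK 293T cells grown in 2% charcoal-stripped serum.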
Chain of Progesterone receptor (Homo sapiens) (P06401 whole entry, looked up): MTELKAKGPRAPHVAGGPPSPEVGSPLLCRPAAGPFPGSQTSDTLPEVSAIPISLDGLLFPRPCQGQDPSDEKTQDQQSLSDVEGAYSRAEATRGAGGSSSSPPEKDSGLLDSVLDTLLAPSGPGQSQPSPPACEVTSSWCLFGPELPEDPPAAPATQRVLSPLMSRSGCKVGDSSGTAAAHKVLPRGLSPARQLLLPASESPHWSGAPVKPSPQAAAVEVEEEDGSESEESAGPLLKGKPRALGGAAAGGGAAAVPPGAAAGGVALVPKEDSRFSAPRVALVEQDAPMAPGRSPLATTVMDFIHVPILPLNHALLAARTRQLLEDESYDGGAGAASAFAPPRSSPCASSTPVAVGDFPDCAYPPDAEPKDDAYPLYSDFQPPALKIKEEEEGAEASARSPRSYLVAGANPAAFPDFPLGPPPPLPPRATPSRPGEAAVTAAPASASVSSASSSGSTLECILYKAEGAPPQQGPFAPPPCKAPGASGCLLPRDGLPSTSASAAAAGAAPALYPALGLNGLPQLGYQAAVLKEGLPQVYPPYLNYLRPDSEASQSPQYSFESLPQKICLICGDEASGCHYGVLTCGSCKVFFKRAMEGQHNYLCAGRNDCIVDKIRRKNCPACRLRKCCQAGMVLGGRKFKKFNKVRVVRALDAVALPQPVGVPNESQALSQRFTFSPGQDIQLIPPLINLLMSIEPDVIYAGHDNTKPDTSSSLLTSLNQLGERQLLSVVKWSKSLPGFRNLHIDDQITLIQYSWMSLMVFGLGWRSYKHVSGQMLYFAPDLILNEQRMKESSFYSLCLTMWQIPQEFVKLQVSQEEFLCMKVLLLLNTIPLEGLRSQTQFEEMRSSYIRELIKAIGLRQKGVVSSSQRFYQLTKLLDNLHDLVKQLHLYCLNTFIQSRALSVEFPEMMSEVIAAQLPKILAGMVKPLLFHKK

For assay [16], the target named is Thyrotropin-releasing hormone receptor (Homo sapiens) (UniProt P34981). As to the kind of experiment: qHTS assay to identify small molecule antagonists of the thyrotropin-releasing hormone receptor (TRHR) signaling pathway (AID 1346877; active = well fitted inhibition curve with a large enough effect in the repeat runs, not every such curve was filed as active; also: series mostly up to about 51 µM). Summed up:
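TRHR-expressing HEK293 cells were seeded, cultured 18 h at 37 °C, then loaded with calcium dye for 2 h. Compounds were pre-incubated 5 min at room temperature before 1 nM TRH (final) was added, and kinetic fluorescence was recorded for 3 min.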

Assay [17] shares this target. Description: qHTS assay to identify small molecule agonists of the thyrotropin-releasing hormone receptor (TRHR) signaling pathway (AID 1346891; calls by dose curve; also: series mostly up to about 58 µM). The method in brief:
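Intracellular calcium rise, read as fluorescence every second for 3 min, served as the agonist signal in dye-loaded HEK293 cells expressing TRHR; each compound ran at 15 concentrations in triplicate.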

The nature of assay [18]: qHTS assay to identify small molecule antagonists of the progesterone receptor (PR) signaling pathway - cell viability counter screen (AID 1346798). Also: series mostly up to about 92 µM; nearly all actives have a fitted effect of over 50% in size. Summed up: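 HEK293T PR-UAS-bla, 2% charcoal-stripped FBS; 4 hr pre-plate; cpd + R5020, 16 h 37C; LiveBLAzer read first; then CellTiter-Glo 30 min RT, luminescence.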
The nature of assay [19]: qHTS assay to identify small molecule agonists of the progesterone receptor (PR) signaling pathway - cell viability counter screen (AID 1346799; calls by dose curve; also: nearly all actives have a fitted effect of over 45% in size). Summed up: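 Luminescence from CellTiter-Glo, added after the beta-lactamase FRET read in the same wells, gave cytotoxicity in PR-UAS-bla HEK293T cells treated with compounds for 16 hr at 37C.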
Assay [20] in a line: qHTS assay to identify small molecule agonists of the estrogen receptor beta (ER-beta) signaling pathway - cell viability counter screen (AID 1259380). Also: nearly all actives have a fitted effect of over 30% in size. The method in brief:
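ER-beta-UAS-bla HEK293T cells in medium with 2% charcoal-stripped FBS were preincubated 6 hr at 37C, dosed with compound in DMSO for 16 hr, then after the bla read, CellTiter-Glo was added for 30 min at room temperature; luminescence recorded.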

SMILES strings stand for the structures. Values without a mark were called inactive. Records with an inconclusive call do not appear. The source made the active and inactive calls. Unless noted, calls follow the shape of the dose curve; as a rule, active = well fitted curve in the direction sought with a large enough effect in the repeat runs; inconclusive = weak or mixed curves; inactive = no such curve, though single readings can be large; an effect the other way counts as inactive or inconclusive.
% is scaled to controls: 0 for no effect and ±100 for the full control effect.

Chain of Thyrotropin receptor (Homo sapiens) (P16473 whole entry, looked up): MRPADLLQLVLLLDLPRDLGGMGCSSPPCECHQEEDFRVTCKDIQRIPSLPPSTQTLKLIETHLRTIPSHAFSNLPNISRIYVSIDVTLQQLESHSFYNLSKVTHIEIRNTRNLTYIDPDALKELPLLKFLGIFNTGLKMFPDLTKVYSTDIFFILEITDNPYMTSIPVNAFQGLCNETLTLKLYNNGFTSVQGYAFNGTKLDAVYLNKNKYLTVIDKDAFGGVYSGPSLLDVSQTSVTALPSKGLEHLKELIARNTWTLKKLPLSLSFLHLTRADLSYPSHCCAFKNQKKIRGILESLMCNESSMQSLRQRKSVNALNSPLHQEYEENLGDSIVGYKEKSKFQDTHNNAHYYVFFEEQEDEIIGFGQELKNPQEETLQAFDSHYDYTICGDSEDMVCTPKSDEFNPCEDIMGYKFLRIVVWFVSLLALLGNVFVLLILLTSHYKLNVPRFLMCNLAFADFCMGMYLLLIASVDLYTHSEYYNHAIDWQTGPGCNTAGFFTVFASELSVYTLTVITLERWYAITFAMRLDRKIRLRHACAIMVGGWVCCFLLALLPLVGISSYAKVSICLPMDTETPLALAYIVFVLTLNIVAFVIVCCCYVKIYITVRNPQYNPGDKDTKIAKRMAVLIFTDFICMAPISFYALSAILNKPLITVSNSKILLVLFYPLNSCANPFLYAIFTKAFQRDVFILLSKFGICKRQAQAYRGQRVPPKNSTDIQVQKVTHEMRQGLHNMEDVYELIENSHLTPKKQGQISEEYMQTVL
Chain of Estrogen receptor beta (Homo sapiens) (Q92731 whole entry, looked up): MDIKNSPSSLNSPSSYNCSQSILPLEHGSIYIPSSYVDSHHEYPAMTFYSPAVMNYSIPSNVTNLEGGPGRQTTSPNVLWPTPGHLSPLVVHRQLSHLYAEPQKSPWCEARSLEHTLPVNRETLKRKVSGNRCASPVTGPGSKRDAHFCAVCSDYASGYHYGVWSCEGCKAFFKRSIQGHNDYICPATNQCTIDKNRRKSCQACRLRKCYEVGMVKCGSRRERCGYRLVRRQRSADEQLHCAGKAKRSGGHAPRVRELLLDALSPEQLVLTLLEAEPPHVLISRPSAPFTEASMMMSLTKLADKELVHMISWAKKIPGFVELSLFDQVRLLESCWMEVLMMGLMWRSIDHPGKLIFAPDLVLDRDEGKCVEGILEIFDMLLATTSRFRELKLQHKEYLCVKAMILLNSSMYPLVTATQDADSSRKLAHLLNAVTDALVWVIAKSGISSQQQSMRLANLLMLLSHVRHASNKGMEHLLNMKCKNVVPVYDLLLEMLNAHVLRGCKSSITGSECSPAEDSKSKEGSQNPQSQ
Chain of Thyrotropin-releasing hormone receptor (Homo sapiens) (P34981 whole entry, looked up): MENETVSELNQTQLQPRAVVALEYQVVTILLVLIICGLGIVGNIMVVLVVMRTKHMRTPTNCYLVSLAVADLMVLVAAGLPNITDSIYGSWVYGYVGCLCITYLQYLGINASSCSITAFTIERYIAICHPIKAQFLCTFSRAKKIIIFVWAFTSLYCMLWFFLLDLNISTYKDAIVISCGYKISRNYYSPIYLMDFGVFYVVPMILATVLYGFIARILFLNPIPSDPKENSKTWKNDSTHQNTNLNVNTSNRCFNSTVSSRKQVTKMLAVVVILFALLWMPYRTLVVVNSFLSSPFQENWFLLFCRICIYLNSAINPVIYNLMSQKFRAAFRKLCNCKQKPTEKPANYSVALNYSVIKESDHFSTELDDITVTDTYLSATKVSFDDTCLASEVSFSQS

Regarding `Nc1ccc(Oc2ccc(Cl)cc2)cc1`, the Potency result in assay [1], in assay [2], in assay [3], in assay [4], in assay [6] and in assay [7] was “inactive” each time. The Potency entry in assay [9], in assay [10], in assay [11] and in [12] was “inactive” each time. In [5], the result was inactive. For the same compound, the Potency in assay [8] is 18.9 µM (active).
Take `Fc1ccc(C(c2ccc(F)cc2)N2CCNCC2)cc1`: the Potency result in [1], in [13], in assay [3], in assay [4], in [6] and in [7] was “inactive” each time. Further, the Potency entry in [15], in [8], in assay [9], in assay [10], in [11] and in [16] was “inactive” in each case. In addition, the Potency entry in assay [12] is “inactive”. The result in assay [14], in [5] and in assay [17] was inactive.
In the case of `OC12N=C(c3ccccc3)SC1Cc1cc(Cl)ccc12` (stereo not drawn), the Potency entry in [1], in assay [2], in [3], in assay [7], in assay [15] and in [9] was “inactive” throughout. Further, the Potency entry in [10] and in [11] was “inactive” throughout. For the same compound, the Potency is 61.1 µM (active) in assay [13], 1.93 µM (active) in assay [4] and 43.3 µM (active) in assay [8].
In the case of `C=CCn1c(=O)n(CC=C)c(=O)n(CC=C)c1=O`, the Potency entry in [1], in assay [13], in assay [2], in assay [3], in [6] and in assay [7] was “inactive” in each case. For the same compound, the Potency result in assay [15], in assay [8], in assay [18], in assay [19], in assay [9] and in [10] was “inactive” in each case. Also, the Potency entry in [11] and in assay [16] was “inactive” each time. The outcome in assay [5] and in assay [17] was inactive.
`COC(=O)c1ccccc1C`: the Potency result in [1], in [13], in [20], in assay [3], in assay [4] and in [6] was “inactive” in each case. In addition, the Potency entry in [7], in assay [15], in assay [8], in [18], in assay [19] and in assay [9] was “inactive” in each case. For the same compound, the Potency result in assay [10] and in assay [11] was “inactive” throughout. The call in assay [5] was inactive.
With `OCC(F)(F)F`, the Potency entry in assay [1], in assay [13], in assay [6], in assay [7], in [15] and in assay [8] was “inactive” each time. In addition, the Potency result in [18], in [9], in assay [10], in [11], in assay [16] and in assay [12] was “inactive” throughout. In addition, the result in assay [5] and in assay [17] was inactive.
In the case of `COc1cc2nc(N3CCN(C(=O)c4ccco4)CC3)nc(N)c2cc1OC`, the activation in assay [1] is -0.974% [at 19 µM]; in assay [4], 0.868% [at 19 µM]; in assay [15], 4.29% [at 19 µM]; in assay [11] it was -4.52% [at 15.8 µM]. Further, in assay [13], the activity, negative = inhibition was 1.22% [at 19 µM]. Also, the activity change, negative = cytotoxicity in [3] was -13.3% [at 19 µM]; in [7], -1.18% [at 19 µM]; in assay [18], -16.5% [at 18.9 µM]; in assay [19], 2.28% [at 19 µM]; in assay [10], 0.758% [at 15.8 µM]. Besides, the cAMP activity change in [5] is -1.07% [at 18.9 µM]. The activity change, negative = inhibition in assay [6] is -8.31% [at 19 µM]; in assay [8], 5.13% [at 18.9 µM]. The Potency in assay [12] is 11.6 µM (active).
Regarding `Cc1c(C)c([N+](=O)[O-])c(C(C)(C)C)c([N+](=O)[O-])c1C`, the Potency entry in assay [1], in assay [2], in [20], in assay [3], in [4] and in assay [6] was “inactive” throughout. The Potency result in assay [7], in assay [18], in [9], in assay [10], in assay [11] and in assay [16] was “inactive” in each case. The Potency result in assay [12] was “inactive”. Moreover, the compound was called inactive in assay [5] and in [17].
